Bioassay records as filed in PubChem BioAssay.
AmpC no deterg: blocks E. coli AmpC beta-lactamase in detergent-free assay; Potency, µM (doses to about 57.1 µM), for inactives: at the top dose activity change, negative = inhibition, most hits filed as inhibitors; AmpC nitrocefin hydrolysis, absorbance 480 nm, 0.0001% Triton; P00811; 0.52% of 330,000 active;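 further: potency means the concentration at half of the fitted maximal effect; plate controls were no compound for no effect and no enzyme for full effect; nearly all actives have a fitted effect of over 20% in size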
Target sequence (P00811 whole entry, looked up): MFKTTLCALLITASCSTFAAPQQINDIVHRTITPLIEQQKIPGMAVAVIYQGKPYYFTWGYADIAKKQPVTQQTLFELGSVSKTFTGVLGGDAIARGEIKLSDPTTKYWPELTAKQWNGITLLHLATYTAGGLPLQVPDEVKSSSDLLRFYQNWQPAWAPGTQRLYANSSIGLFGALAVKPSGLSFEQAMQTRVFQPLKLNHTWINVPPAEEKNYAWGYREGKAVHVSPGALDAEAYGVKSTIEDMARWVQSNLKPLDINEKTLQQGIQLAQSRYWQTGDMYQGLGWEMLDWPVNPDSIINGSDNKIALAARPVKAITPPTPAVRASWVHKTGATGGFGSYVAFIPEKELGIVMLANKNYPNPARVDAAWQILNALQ
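20 mM phosphate pH 7.0 + 0.01% (detergent screen) or 0.0001% Triton X-100; 5.3 nM AmpC reagent; cpd preinc 15 min RT; nitrocefin (800 uM stock) to start; A480 q20 s × 4 min; Activity was normalised to no-enzyme and no-compound control wells.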
CHX counter: counter-screen for Shiga toxin inhibitors: cycloheximide protein synthesis inhibition. cell reporter, cycloheximide protein synthesis inhibition counterscreen. max response, %. 12% of 300,000 active. AID 2314; in the data active means max response mostly above about 13%, no sharp cut-off; inactive means mostly below about 14%; further: read at 38.3 µM for the half of the compounds with a filed dose; 0% is about no effect
AmpC inh detg: blocks E. coli AmpC beta-lactamase in detergent assay. P00811. AmpC hydrolysis of nitrocefin, absorbance 480 nm, 0.01% Triton. Potency, µM (highest dose often 114 µM), inactives show at the top dose activity change, negative = inhibition, hits mostly inhibitors. 0.041% of 370,000 active;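 further: potency means the concentration at half of the fitted maximal effect; 0% = no-compound wells and -100% = no-enzyme wells; nearly all actives have a fitted effect of over 25% in size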
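AmpC (5.3 nM in the dispensed reagent) in 20 mM phosphate pH 7.0 with 0.01% (detergent screen) or 0.0001% Triton X-100 was preincubated with compounds for 15 min at room temperature. Nitrocefin was then added from an 800 uM solution, and hydrolysis was followed at 480 nm.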
NS1 inh: inhibitors of influenza NS1 protein function | 0.4% of 270,000 active | Potency, µM (doses to about 46.1 µM), for inactives: top-dose activity, positive = more growth; calls by dose curve; further: potency means the concentration at half of the fitted maximal effect; actives are rising curves; nearly all actives have a fitted effect of over 50% in size
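Compounds were scored for reversing the slow growth caused by influenza A NS1 in S. cerevisiae, measured by optical density at 600 nm. Assay medium contained 2% galactose at pH 6.0; NS1-free yeast of the same strain were the positive control.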
Shiga toxin inh: inhibitors of Shiga toxin in Vero cells; Vero cells, Shiga toxin protein synthesis inhibition reporter; inhibition, % at 38.7 µM; 9.2% of 290,000 active; AID 2315; in the data active means inhibition mostly above about 28%, no sharp cut-off; inactive means mostly below about 43%; further: 0% is about no effect
* marks the source's active call; other numbers are inactive results; ? = inconclusive; nt = no result given; [ ] = dose if it differs, or a comment. This excerpt belongs to a sample that is enriched for hits. Unless noted, the call rests on the fitted dose curve; in most records, active means well fitted curve in the direction sought with a large enough effect; inconclusive means small, poorly fitted or top-dose-only effect, or another doubt; inactive means no such curve, though single readings can be large; an effect the other way counts as inactive or inconclusive.

SMILES | AmpC no deterg | CHX counter | AmpC inh detg | NS1 inh | Shiga toxin inh
CCn1c(C)nc2cc(C(=O)OC)ccc21 | -3% | 3 | 1% | 0% | 10
CCC(NC(=O)c1cc(COc2ccc(OC)cc2Cl)on1)c1ccncc1 (stereo not given) | 62% | 64* | -3% | -21% | 63
CCOCCCNC(=S)NCCc1ccccc1 | -12% | 43* | ? | -5% | 108*
CCc1nc(OCCN(C)C)c2oc3ccccc3c2n1 | 1% | 26* | ? | 0% | 29
O=C1C2C3C=CC(C3)C2C(=O)N1/N=C/c1cn(Cc2ccccc2)c2ccccc12 (stereo not given) | -30% | 31 | -7% | -8% | 72
O=C(Nc1ccc(N2CCN(C(=O)c3ccccc3)CC2)c(Cl)c1)c1ccc(Br)o1 | -5% | -2 | -7% | -59% | 14
O=C(/C=C/c1ccc(Cl)cc1)N1CCOCC1 | 12% | 35* | -7% | 27% | 54*
O=C(NCCc1c[nH]c2ccccc12)c1ccc2c(c1)OCO2 | -51% | 54* | -5% | -48% | 108*
O=S(=O)(c1cccs1)N1CCN(c2ncccn2)CC1 | -12% | -1 | -9% | -9% | 10
CCCc1ccc2oc(C(=O)N3CCC(O)CC3)c(C)c2c1 | 94% | 44* | -7% | -25% | 70*
COc1ccccc1OCCn1c(=O)n(C)c2ccccc21 | -3% | 21* | -1% | -10% | 28*
CC(=O)CSc1nc2ccccc2s1 | -21% | 25* | -2% | -7% | 61
CCS(=O)(=O)c1ccc(O)c(Nc2cc(C)nc(SC)n2)c1 | nt | nt | -7% | nt | nt
O=C(CC(=O)c1ccccc1)Nc1ccc2c(c1)OCCO2 | -20% | 43* | -10% | -1% | 74*
CC(C)N1C(=O)CN(C2CCCCCC2)C(=O)C1c1ccccc1F (stereo not given) | 22% | 60* | -6% | 7% | 187*
S=C(c1ccc(-c2cccc(Cl)c2)o1)N1CCCCC1 | -20% | 49* | 7% | nt | 55*
Cc1csc(Nc2ccccc2)n1 | -7%[2.29 µM] | 23* | -7% | 2% | 44*
Nc1ccc(Nc2ccccc2)c(Cl)c1 | -26% | 27* | -6% | -73% | 52*
CC(C)c1ccc(CN2CCC(Oc3ccc(C(=O)N4CCCC4)cc3)CC2)cc1 | 134% | -3 | -3% | 1% | -11
COc1cc2c(cc1OC)CN(C(=O)c1sccc1C)CC2 | -8% | -2 | 0% | -2% | 12
O=C(/C=C/c1ccco1)Nc1ccc(-c2nc3ccccc3[nH]2)cc1 | 35µM* | -3 | -6% | 15% | 36
CNc1ccccc(-c2ccc3ccccc3n2)c1=O | -16% | 59* | -4% | -8% | 52*
Cc1ccc(NC(=O)c2sc(C)nc2C)c(C)c1 | 1% | 17* | -4% | 3% | 36*
O=[N+]([O-])c1ccccc1/C=N/n1c(C2CCCCC2)n[nH]c1=S | -27% | 34* | -7% | -31% | 87
CCN(CC1CCCO1)C(=O)C1CCN(C2CCN(Cc3ccccc3C)CC2)CC1 (stereo not given) | 115% | -1 | -1% | 0% | 13
SMILES | AmpC no deterg | CHX counter | AmpC inh detg | NS1 inh | Shiga toxin inh
O=C(CNC(=O)C1CC1)Nc1ccc(F)c(F)c1F | -9% | nt | nt | nt | nt
O=C1CCCC1C(=O)Nc1ccc2ccccc2c1 (stereo not given) | -17% | 17* | 1% | -12% | 45*
Cc1cccc(Nc2nc3ccccc3n3c(N)nnc23)c1 | nt | nt | -5% | nt | nt
Cc1ccccc1C(=O)Nc1ccc(N2CCCC2)cc1 | 2% | 35* | -1% | -2% | 57*
COc1cccc(C(=O)/C=C/c2ccc(OCC#N)c(OC)c2)c1 | -26% | 39* | -3% | -3% | 16*
Cc1oc2ccccc2c1-c1cn2c(n1)SCC2 | -23% | 11* | -7% | -10% | 24
O=C(Nc1cccc(S(=O)(=O)NC2=NCCC2)c1)c1c(F)cccc1Cl | -20% | nt | -12% | nt | nt
COc1ccc(CNC(=O)CSc2ccsc2[N+](=O)[O-])cc1 | -22% | 34* | -16% | nt | 84*
Cc1ccc(OCC(=O)c2ccc(Cl)s2)c([N+](=O)[O-])n1 | ? | 27 | 6% | nt | 43
CCOC(=O)c1sc2nccc(OC)c2c1N=CN(C)C | -8% | 16 | ? | nt | -12
COc1cccc(/C=C2\N=C(C3CCCCC3)OC2=O)c1OC | -10% | 52* | 3% | nt | 13
COc1cc(NC(=O)c2ccccc2Cl)ccc1NC(=O)c1ccco1 | -25% | 41* | 1% | -40% | 59
CCOC(=O)c1sc(N/N=C/c2cc(Br)c(O)c(OC)c2)nc1C | 26% | 18 | ? | -8% | 22
COc1ccc(CNC(=O)C2CCN(c3nc4ccccc4[nH]3)CC2)c(OC)c1 | nt | nt | -2% | nt | nt
O=C(NN1CCOCC1)c1cc(-c2ccc(Br)s2)nc2ccccc12 | 0% | 0 | -3% | nt | 18
COc1cccc(N/C=C/C(=O)c2ccc(C)cc2)c1 | 37% | 21* | -9% | -48% | 63*
Cc1cc2c3c(c1C)C1(C(=O)N3C(C)(C)CC2C)C(C#N)=C(N)Oc2cc(O)ccc21 (stereo not given) | -5% | -4 | -2% | -12% | -12
CC(C)NCc1nnc(-c2ccc(Cl)cc2)o1 | -21% | 20* | -5% | nt | 32
N/C(=N\OC(=O)c1cccc2ccccc12)c1cccc([N+](=O)[O-])c1 | -10% | 10 | -6% | -6% | 17
Cc1c(C(=O)NCc2cccc(Cl)c2)sc2nc3n(c(=O)c12)CCC3 | nt | nt | 0% | nt | nt
CCc1ccc(-c2ccc3nnc(SC)n3n2)cc1 | 79% | 22* | -10% | -5% | 17
O=C(NN=C1CCCCCC1)c1ccc(Br)o1 | -43% | 48* | -7% | 5% | 87*
O=C1/C(=C/c2cccnc2)Sc2ccccc21 | -39% | 13 | -10% | -12% | -2
COc1ccccc1N1CCN(/N=C/c2cccc(OC)c2OC)CC1 | 39% | 15* | ? | nt | 61*
O=C(Cc1ccccc1)Nc1ccc2c(c1)OC1(CCCC1)O2 | -26% | nt | -7% | nt | nt
CCOC(=O)NC(N(O)c1cccc(Cl)c1)C(Cl)(Cl)Cl (stereo not given) | -16% | 20* | 1% | -1% | 21
Cc1ccc(-c2cc(C(=O)OCC(=O)NC3CC3)c3ccccc3n2)cc1 | -2% | nt | 1% | nt | nt
CC(C)(C)c1ccc(NC(=O)CSc2nnc3scc(-c4ccccc4)n23)cc1 | nt | nt | 15% | nt | nt
Clc1cccc(CSc2nnc(-c3c[nH]c4ccccc34)o2)c1 | -23% | 9.8* | -11% | 2% | 9
